Bioassay records (PubChem)
Most compounds without a hit are left out; they make up all but 21% or so of the library.
Shiga inhibitor – Shiga toxin inhibition; Vero cells, Shiga toxin protein synthesis inhibition reporter; inhibition, % at 38.7 µM; 290,000 tested, 9.2% active; AID 2315; in the data active means inhibition mostly above about 28%, no sharp cut-off; inactive means mostly below about 43%; further: 0% is about no effect
Cycloheximide cs – affects cycloheximide protein synthesis inhibition readout, counter-screen. max response, %. cell reporter, cycloheximide protein synthesis inhibition counterscreen. 300,000 tested, 12% active; in the data active means max response mostly above about 13%, no sharp cut-off; inactive means mostly below about 14%; further: read at 38.3 µM for the half of the compounds with a filed dose; 0% is about no effect
NS1 function inh – inhibitors of influenza NS1 protein function; AID 2326; 270,000 tested, 0.4% active; Potency, µM (titrated, usually from 46.1 µM), for inactives: at the top dose activity, positive = more growth; calls by dose curve; further: potency means the concentration at half of the fitted maximal effect; actives are rising curves; nearly all actives have a fitted effect of over 50% in size
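Compounds were scored for reversing the slow growth caused by influenza A NS1 in S. cerevisiae, measured by optical density at 600 nm. Assay medium contained 2% galactose at pH 6.0; NS1-free yeast of the same strain were the positive control.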
Pf growth 96h – P. falciparum growth inhibition at 96 hours; 320,000 tested, 6.9% active; P. falciparum luciferase reporter growth, 96 h; Potency, µM (doses to about 28.7 µM), inactives show at the top dose activity change, negative = inhibition, most hits filed as inhibitors; AID 504834; further: potency means the concentration at half of the fitted maximal effect; on the % scale 0 is the no-effect control and ±100 the full control effect
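Infected RBCs, 2% Hct / 0.05% parasitemia final; luciferase-reporter P. falciparum; cpd 96 h, 37 C, 5% CO2; luciferase detection reagent; luminescence.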
Pf growth 48h – inhibits P. falciparum growth in the first generation, 48 h; P. falciparum luciferase growth in erythrocytes, 48 h; Potency, µM (highest dose often 28.7 µM), for inactives: at the top dose activity change, negative = inhibition, usual class: inhibitors; 310,000 tested, 5.9% active; AID 504832; further: potency means the concentration at half of the fitted maximal effect; on the % scale 0 is the no-effect control and ±100 the full control effect
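Luminescence readout; reporter = integrated firefly luciferase in P. falciparum. RBC culture at 2% hematocrit, 0.1% parasitemia final, 37 C/5% CO2; decreased signal taken as growth inhibition.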
Active calls of the source: *; i = inactive; ? = inconclusive; / = not tested or not shown; [ ] = another dose, or the depositor's remark. Unless noted, the call rests on the fitted dose curve; in most records, active means well fitted inhibition curve with a large enough effect; inconclusive means small, poorly fitted or top-dose-only effect, or another doubt; inactive means no such curve, though single readings can be large or run the other way.

SMILES	Shiga inhibitor	Cycloheximide cs	NS1 function inh	Pf growth 96h	Pf growth 48h
Cc1noc(C)c1COC(=O)c1ccc2ccccc2n1	7	5	-58%	2%	15%
COCCOc1cc(NC(=O)c2cccc(OC)c2)c(Cl)cc1Cl	33	6	/	?	12µM*
O=C(CN(CCO)c1ccccc1)Nc1ccc(Cl)c(S(=O)(=O)N2CCOCC2)c1	-2	-2	/	?	?
CCC/C(O)=C1\C(=O)CCCC1=NC(C)C(=O)O (stereo unspecified)	-11	-4	4%	3.7µM*	?
COCCCNC(=S)NNC(=O)c1ccc(C(C)(C)C)cc1	-19	3	-1%	-19%	4%
CC(C)(C)N=C(NS(=O)(=O)c1cccs1)c1ccccc1	-12	-4	17%	7%	9%
O=C(CSc1ccc(F)cc1)NC1CCCCC1	71*	36*	-1%	15%	86%
Cc1ccc(C(C)C)cc1S(=O)(=O)Nc1cccnc1	-17	-3	7%	-21%	12%
CCOc1ccc(C(=O)Nc2cccc3ncccc23)cc1Br	-9	10	1%	-4%	48%[1.15 µM]
O=C(O)CCCC(=O)Nc1ccc(OCc2nc3ccccc3s2)cc1	98*	50*	0%	14%	93%
O=C(Cc1ccccc1)Nc1ccc2oc(-c3ccncc3)nc2c1	33	15	-1%	-11%[5.75 µM]	-5%
CC1Oc2ccccc2N(CC(=O)N2CCCc3ccccc32)C1=O (stereo unspecified)	-4	8	-11%	9.3µM*	-21%
Nc1ccc2oc(-c3cccc(Br)c3)nc2c1	108	43*	10%	21%	182%
COC(=O)[C@]1(C)CCC[C@@]2(C)C3CC[C@@]4(C)C[C@]3(CCC21)CC(=O)N4Cc1ccc(OC)cc1 (stereo partly specified)	/	/	/	1.5µM*	1.7µM*
CC(=O)N1CC2(CC(=O)OC(C)C)CN(C(C)=O)CC(CC(=O)OC(C)C)(C1)C2=O	-6	-4	-11%	12µM*	4%
Oc1oc(-c2ccco2)nc1C=Nc1ccccc1	99*	19*	-63%	18%	12%
O=[N+]([O-])c1ccc(CSc2ccc(S(=O)(=O)N3CCCC3)cn2)cc1	/	/	/	-6%	?
O=C(NCCCN1CCOCC1)c1cc2c([nH]c3ccccc32)c(-c2cccc(Br)c2)n1	-3	-1	-1%	3.3µM*	2.3µM*
O=C(O)c1ccc(Nc2ccc(Cl)c(Cl)c2)c([N+](=O)[O-])c1	0	-1	-43%	?	36%
CC(=O)c1sc(NC(=O)c2cc(-c3ccccc3)nn2-c2ccccc2)nc1C	-19	2	15%	34%	13%
Cc1ccc(NC(=O)Nc2nnc(Cc3ccc([N+](=O)[O-])cc3)s2)cc1	77*	50*	-1%	?	-1%
CCOC(=O)C1=C(c2ccccc2)Nc2ncnn2C1c1cccc(OC)c1OC (stereo unspecified)	-13	0	-13%	1.9µM*	?
COc1ccc(CCn2c(=N)c(C(=O)NC3CCCC3)cc3c(=O)n4ccccc4nc32)cc1	-6	-1	-4%	?	?
CC(=O)c1ccc(S(=O)(=O)Nc2ccccc2C(=O)NC2CC2)cc1	/	/	/	2%	2%
O=C(/C=C/Nc1ccccc1O)c1ccco1	63*	38*	-75%	15%	71%
SMILES	Shiga inhibitor	Cycloheximide cs	NS1 function inh	Pf growth 96h	Pf growth 48h
CCn1cc(CN2CCC(C(=O)Nc3ccc(Oc4cccnc4)cc3)CC2)cn1	-19	-2	21%	12%	13µM*
Cc1nn(-c2ccccc2)nc1-c1nnc(-c2ccc(C(F)(F)F)cc2)o1	2	-1	-2%	?	0.26µM*
COc1cc(/C=N/OCC(=O)NC2CCCCC2C)ccc1OCc1ccc(Cl)cc1 (stereo unspecified)	150*	56*	14%	43%	110%
COc1ccccc1OCc1ccc(C(=O)N2CCN(C(=O)c3ccco3)CC2)cc1	-9	-6	12%	4%	/
Cc1occc1-c1nnc(SCc2nnc(-c3ccc(Cl)cc3)o2)n1C	65*	31*	-14%	-27%	22%
Oc1[nH]c2ccccc2c1N=Nc1nc(Nc2ccccc2)nc(N2CCOCC2)n1	11	-1	5%	?	6.6µM*
CC(C)C(=O)Nc1ccc(S(=O)(=O)Nc2nccc(/C=C/c3ccccc3)n2)cc1	-3	-3	23%	18%	11%
C[C@@H]1C[C@@H]([C@H](O)CC2CC(=O)NC(=O)C2)C(=O)[C@@H](C)C1	/	/	/	0.1µM*	0.1µM*
COc1ccccc1Oc1ccc(-c2cnc3ccccc3n2)cc1[N+](=O)[O-]	73*	62*	12%	69%	?
O=C(c1cccc(NS(=O)(=O)c2ccc(Br)cc2)c1)N1CCCCC1	/	/	/	24%	-10%
COc1ccc(N2CCN(C(C)C(=O)Nc3nnc(C)s3)CC2)cc1 (stereo unspecified)	3	1	2%	180%	5%
CCc1ccccc1NC(=O)CN(C)C(=O)c1cc(C2CC2)nc2c1cnn2C(C)C	/	/	/	?	12µM*
COc1ccc2oc3ccc(OC)cc3c(=O)c2c1	156	22*	-39%	107%	221%
Cc1ccc(S(=O)(=O)Oc2cccc(N3C(=O)C4CC=CCC4C3=O)c2)cc1 (stereo unspecified)	-34	1	4%	?	?
CC1CN(C(=O)CCC(=O)NC2CCCCC2)c2ccccc2S1 (stereo unspecified)	9	-1	-27%	57%	8%
CCSc1nnc(NC(=O)CCn2c(=O)oc3ccccc32)s1	-15	-1	4%	-12%	0%
CCn1cc(S(=O)(=O)c2ccc(OC)cc2)c(=O)c2cc(F)c(N3CCN(C)CC3)cc21	-10	-6	6%	8.3µM*	4%
CC1CCN(C(=O)C(C)NCc2ccc(F)cc2)CC1 (stereo unspecified)	-4	2	9%	?	2%
O=C(CNC(=O)c1ccc(Cl)cc1)OCc1nc2ccccc2s1	20	7	-4%	67%	38%
CS(=O)(=O)N(CC(=O)NC1CCCCC1)Cc1ccc(F)cc1	-2	-1	2%	2%	-2%
CCNC(=O)Cn1cc(C#N)c2ccccc21	-3	-2	5%	i	-1%
COc1ccc(N=Cc2nc(-c3ccccc3)oc2OC(=O)c2ccccc2)cc1	67*	59*	-16%	243%	140%
CC(C)(C)c1cc(-c2n[nH]c(=S)n2-c2ccc(Cl)cc2)n[nH]1	10	-1	-2%	17%	5%
CC(C)Cc1ccc(/C=C/C(=O)NC2CC2)cc1	112*	71*	-32%	2.1µM*	?
Cc1nc(-c2ccc3c(c2)CCC(=O)N3)cs1	65*	29*	-1%	123%	119%
COc1ccccc1/C=C/C(=O)NCC(=O)n1nc(C)cc1C	-19	-2	0%	0%	53%
CC1(C)CC(=O)C2=C(C1)N(CCN1CCOCC1)C1=C(C(=O)CC(C)(C)C1)C2c1cccc(F)c1	-8	-3	-10%	0%	12µM*
Cc1ccc(NC(=S)N(CCCN2CCOCC2)Cc2cccs2)c(C)c1	-1	-3	-5%	9.3µM*	?
O=[N+]([O-])c1ccc(CSc2nnc(SCc3ccccc3)s2)cc1	7	6	-7%	7%	20%
